Measurements reported in PubChem BioAssay (Tox21).
Inconclusive results are not listed. Entries that show only a call come without a potency. The source made the active and inactive calls. Unless noted, calls follow the shape of the dose curve; as a rule, active = well fitted curve in the direction sought with a large enough effect in the repeat runs; inconclusive = weak or mixed curves; inactive = no such curve, though single readings can be large; an effect the other way counts as inactive or inconclusive.

Assays:
[1] = qHTS assay to identify small molecule antagonists of the glucocorticoid receptor (GR) signaling pathway - cell viability counter screen (AID 720693); also: nearly all actives have a fitted effect of over 55% in size
[2] = qHTS assay for identifying genotoxic compounds that show differential cytotoxicity against isogenic chicken DT40 cell lines with known DNA damage response pathways - wild type cell line (AID 743012); also: nearly all actives have a fitted effect of over 60% in size
Summary of the method: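 Parental DNA repair-proficient DT40 cells, 300 per well, were pre-incubated ~0.5 h at 37 C/5% CO2, pin-dosed with compounds in DMSO, then incubated 40 h. Viability was read as CellTiter-Glo luminescence after 30 min at room temperature.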

[3] = qHTS assay to identify small molecule antagonists of the androgen receptor (AR) signaling pathway - cell viability counter screen (AID 743033; also: nearly all actives have a fitted effect of over 45% in size)
[4] = qHTS assay to identify small molecule antagonists of the thyroid receptor (TR) signaling pathway - cell viability counter screen (AID 743064); also: nearly all actives have a fitted effect of over 50% in size
Summary of the method: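 Counter screen for cytotoxicity: compound plus T3 (1 nM final) on GH3.TRE-Luc cells, 23.5 h at 37 °C, then fluorescence viability readout with CellTiter-Fluor.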

[5] = qHTS assay to identify small molecule antagonists of the thyroid receptor (TR) signaling pathway (AID 743065); also: nearly all actives have a fitted effect of over 55% in size; also: potency is read from the fitted curve at half-maximal effect
Summary of the method: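 Antagonism measured as loss of luciferase signal in GH3 cells stably carrying a TRE-luciferase reporter, co-treated with compound and T3 (1 nM final) for 23.5 h at 37 C. Viability was read in the same well by CellTiter-Fluor.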

[6] = tested on: thyroid hormone receptor (rat, GH3 cells); experiment: qHTS assay to identify small molecule agonists of the thyroid receptor (TR) signaling pathway (AID 743066; calls by dose curve)
[7] = molecular target: Estrogen receptor (Homo sapiens) (UniProt P03372); experiment: qHTS assay to identify small molecule antagonists of the estrogen receptor alpha (ER-alpha) signaling pathway (AID 743069; active = well fitted curve in the direction sought with a large enough effect in the signal ratio in the repeat runs, not every such curve was filed as active; the % refers to the signal ratio)
Summary of the method: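 Compound effects are measured against 17beta-estradiol stimulation in HEK293 cells with a UAS-controlled beta-lactamase reporter for ER-alpha. Exposure lasts 18 hr at 37C; LiveBLAzer B/G FRET substrate follows for 2 hr at room temperature.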

[8] = molecular target: Estrogen receptor (Homo sapiens) (UniProt P03372); experiment: qHTS assay to identify small molecule agonists of the estrogen receptor alpha (ER-alpha) signaling pathway (AID 743075; calls by dose curve)
[9] = molecular target: Estrogen receptor (Homo sapiens) (UniProt P03372); experiment: qHTS assay to identify small molecule agonists of the estrogen receptor alpha (ER-alpha) signaling pathway using the BG1 cell line (AID 743079); also: nearly all actives have a fitted effect of over 20% in size
[10] = qHTS assay to identify small molecule antagonists of the estrogen receptor alpha (ER-alpha) signaling pathway using the BG1 cell line (AID 743080; calls by dose curve;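 also: BG1 cells stimulated with 17beta-estradiol alongside compound; series mostly up to about 70 µM; nearly all actives have a fitted effect of over 25% in size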)
Summary of the method: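 BG1-Luc-4E2 cells (endogenous full-length ER-alpha, 4xERE luciferase) hormone-starved 5 days in charcoal-stripped FBS, plated 4,000/well for 24 h, then compound plus 17beta-estradiol for 21.5 h at 37 C; ONE-Glo luminescence read.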

[11] = qHTS assay to identify small molecule antagonists of the estrogen receptor alpha (ER-alpha) signaling pathway using the BG1 cell line - cell viability counter screen (AID 743081);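 also: compound given together with 17beta-estradiol as the ER stimulus; series mostly up to about 70 µM; nearly all actives have a fitted effect of over 45% in size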
[12] = molecular target: Aromatase (Homo sapiens) (UniProt P11511); experiment: qHTS assay to identify aromatase inhibitors (AID 743083); also: series mostly up to about 70 µM; nearly all actives have a fitted effect of over 55% in size
[13] = qHTS assay for identifying genotoxic compounds that show differential cytotoxicity against isogenic chicken DT40 cell lines with known DNA damage response pathways - Rad54/Ku70 mutant cell line (AID 743015); also: nearly all actives have a fitted effect of over 60% in size; also: potency is read from the fitted curve at half-maximal effect
[14] = qHTS assay to identify small molecule antagonists of the estrogen receptor alpha (ER-alpha) signaling pathway - cell viability counter screen (AID 743074; calls by dose curve;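 also: HEK293 cells carrying ER-alpha-UAS-bla reporter stimulated with 17beta-estradiol; nearly all actives have a fitted effect of over 45% in size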)
[15] = qHTS assay to identify small molecule antagonists of the androgen receptor (AR) signaling pathway using the MDA cell line - cell viability counter screen (AID 743041; also: nearly all actives have a fitted effect of over 45% in size)
Summary of the method: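 R1881-driven MDA-kb2 AR-luc cells, 3,000/well, were dosed with library compounds for 16 h; cell health came from CellTiter-Fluor fluorescence in the reporter wells.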

[16] = qHTS assay for identifying genotoxic compounds that show differential cytotoxicity against isogenic chicken DT40 cell lines with known DNA damage response pathways - Rev3 mutant cell line (AID 743014); also: nearly all actives have a fitted effect of over 55% in size; also: potency is read from the fitted curve at half-maximal effect
[17] = molecular target: Androgen receptor (Homo sapiens) (UniProt P10275); experiment: qHTS assay to identify small molecule antagonists of the androgen receptor (AR) signaling pathway (AID 743035; active = well fitted inhibition curve with a large enough effect in the signal ratio in the repeat runs, not every such curve was filed as active; the % refers to the signal ratio)
Summary of the method: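 HEK293 cells stably carrying a UAS-driven beta-lactamase reporter (AR-UAS-bla GripTite) were plated for 4 h at 37C, then given compound and the agonist R1881 and incubated 16 h. Reporter activity was read by LiveBLAzer B/G FRET fluorescence after 2 h at room temperature.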

[18] = molecular target: Androgen receptor (Homo sapiens) (UniProt P10275); experiment: qHTS assay to identify small molecule agonists of the androgen receptor (AR) signaling pathway (AID 743036; active = well fitted activation curve with a large enough effect in the signal ratio in the repeat runs, with a control signal flat, not every such curve was filed as active; the % refers to the signal ratio)
Summary of the method: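 In this Tox21 qHTS, 2,000 HEK293 AR-bla cells per well were incubated with compounds for 16 h at 37C and 5% CO2. Fluorescence intensity was recorded 2 h after adding LiveBLAzer B/G FRET substrate at room temperature.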

[19] = molecular target: Androgen receptor (Homo sapiens) (UniProt P10275); experiment: qHTS assay to identify small molecule agonists of the androgen receptor (AR) signaling pathway using the MDA cell line (AID 743040; also: nearly all actives have a fitted effect of over 20% in size)
Summary of the method: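 After a 5 h incubation at 37C and 0% CO2, MDA-kb2 reporter cells were dosed with compounds in DMSO and kept 16 h under the same conditions. Luciferase activity was then read as luminescence with ONE-Glo.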

[20] = molecular target: Androgen receptor (Homo sapiens) (UniProt P10275); experiment: qHTS assay to identify small molecule antagonists of the androgen receptor (AR) signaling pathway using the MDA cell line (AID 743042; also: nearly all actives have a fitted effect of over 55% in size)
Summary of the method: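 Antagonist mode: compounds plus R1881 agonist added to MDA-kb2 AR-luc cells, incubated 16 h at 37C. Luciferase reporter luminescence quantified, with multiplexed CellTiter-Fluor readout for cell viability.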

Aromatase (Homo sapiens), sequence (P11511 whole entry, looked up): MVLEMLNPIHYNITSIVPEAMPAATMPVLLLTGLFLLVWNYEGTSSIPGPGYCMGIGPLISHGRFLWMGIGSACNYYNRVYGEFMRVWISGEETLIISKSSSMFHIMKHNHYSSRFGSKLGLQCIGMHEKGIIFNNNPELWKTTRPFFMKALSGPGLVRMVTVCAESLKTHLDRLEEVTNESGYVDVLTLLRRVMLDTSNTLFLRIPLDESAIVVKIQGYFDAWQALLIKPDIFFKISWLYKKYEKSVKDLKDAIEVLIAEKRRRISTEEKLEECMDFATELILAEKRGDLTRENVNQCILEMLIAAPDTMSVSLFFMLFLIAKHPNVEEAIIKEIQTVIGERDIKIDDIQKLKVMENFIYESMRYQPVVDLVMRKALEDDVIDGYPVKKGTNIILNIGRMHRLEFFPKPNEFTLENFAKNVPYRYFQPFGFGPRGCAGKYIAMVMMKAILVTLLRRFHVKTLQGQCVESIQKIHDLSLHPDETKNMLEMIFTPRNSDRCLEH
Estrogen receptor (Homo sapiens), sequence (P03372 whole entry, looked up): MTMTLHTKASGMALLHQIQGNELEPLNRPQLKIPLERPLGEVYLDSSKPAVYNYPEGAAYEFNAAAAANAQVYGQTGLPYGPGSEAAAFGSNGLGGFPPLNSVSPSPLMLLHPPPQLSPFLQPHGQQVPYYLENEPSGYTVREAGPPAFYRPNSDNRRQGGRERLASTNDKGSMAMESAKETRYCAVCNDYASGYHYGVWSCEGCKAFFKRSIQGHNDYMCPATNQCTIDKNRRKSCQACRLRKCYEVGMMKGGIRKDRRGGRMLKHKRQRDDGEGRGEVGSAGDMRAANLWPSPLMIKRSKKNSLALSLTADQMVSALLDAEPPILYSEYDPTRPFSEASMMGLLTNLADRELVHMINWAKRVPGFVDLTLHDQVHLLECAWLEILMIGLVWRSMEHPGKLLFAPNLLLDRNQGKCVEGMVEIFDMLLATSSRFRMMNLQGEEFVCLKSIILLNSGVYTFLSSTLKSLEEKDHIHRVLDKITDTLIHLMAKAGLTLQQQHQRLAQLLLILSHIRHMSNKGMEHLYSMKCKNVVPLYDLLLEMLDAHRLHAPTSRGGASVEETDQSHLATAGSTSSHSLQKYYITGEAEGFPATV
Androgen receptor (Homo sapiens), sequence (P10275 whole entry, looked up): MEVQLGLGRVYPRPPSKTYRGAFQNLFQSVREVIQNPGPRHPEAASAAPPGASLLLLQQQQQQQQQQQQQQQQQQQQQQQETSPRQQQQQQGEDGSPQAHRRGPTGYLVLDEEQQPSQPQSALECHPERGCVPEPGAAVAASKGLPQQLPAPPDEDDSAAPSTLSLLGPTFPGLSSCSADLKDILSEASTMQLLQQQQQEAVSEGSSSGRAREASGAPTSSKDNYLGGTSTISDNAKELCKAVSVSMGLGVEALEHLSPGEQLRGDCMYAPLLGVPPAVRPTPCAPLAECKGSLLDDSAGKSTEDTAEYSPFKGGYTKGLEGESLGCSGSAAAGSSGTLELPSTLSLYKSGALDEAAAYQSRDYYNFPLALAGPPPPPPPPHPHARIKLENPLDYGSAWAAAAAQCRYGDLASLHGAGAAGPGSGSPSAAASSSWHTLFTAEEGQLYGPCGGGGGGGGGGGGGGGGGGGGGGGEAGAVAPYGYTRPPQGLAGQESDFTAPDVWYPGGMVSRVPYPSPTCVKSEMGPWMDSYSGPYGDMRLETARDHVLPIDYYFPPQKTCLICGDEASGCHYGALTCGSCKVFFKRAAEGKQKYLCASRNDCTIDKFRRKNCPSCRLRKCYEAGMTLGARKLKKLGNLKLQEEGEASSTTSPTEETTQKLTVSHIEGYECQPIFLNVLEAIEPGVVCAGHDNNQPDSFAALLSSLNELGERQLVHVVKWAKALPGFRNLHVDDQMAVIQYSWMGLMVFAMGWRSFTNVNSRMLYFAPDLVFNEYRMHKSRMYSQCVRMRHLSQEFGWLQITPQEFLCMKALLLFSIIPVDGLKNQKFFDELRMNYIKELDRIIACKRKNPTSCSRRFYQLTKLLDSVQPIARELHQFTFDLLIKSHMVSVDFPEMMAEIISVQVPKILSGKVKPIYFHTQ

Row | SMILES | outcome [1] | Potency [2] | outcome [3] | Potency [4] | Potency [5] | outcome [6] | Potency [7] | Potency [8] | Potency [9] | Potency [10] | outcome [11] | outcome [12] | Potency [13] | Potency [14] | Potency [15] | Potency [16] | Potency [17] | outcome [18] | Potency [19] | outcome [20]
1 | C[C@H]1C[C@H]2[C@@H]3CCC4=CC(=O)C=C[C@]4(C)[C@H]3C(=O)C[C@]2(C)[C@@]1(O)C(=O)CO | inactive | inactive | inactive | inactive | inactive | inactive | inactive | inactive | inactive | inactive | inactive | inactive | – | – | – | – | – | – | – | –
2 | CCCO[Si](OCCC)(OCCC)OCCC | inactive | inactive | inactive | inactive | – | – | inactive | inactive | inactive | inactive | inactive | inactive | inactive | inactive | – | – | – | – | – | –
3 | C=CC(C)(CCC=C(C)C)OC(=O)CC (stereo unspecified) | inactive | inactive | inactive | inactive | inactive | inactive | inactive | inactive | inactive | – | inactive | inactive | inactive | inactive | inactive | – | – | – | – | –
4 | C=CCCCCCCCCC(=O)OCC | inactive | inactive | inactive | inactive | inactive | inactive | – | inactive | inactive | inactive | inactive | inactive | – | – | – | inactive | – | – | – | –
5 | Cc1ncc([C@@H](CCCCCCc2ccc3c(n2)NCCC3)CC(=O)O)cn1 | inactive | inactive | inactive | inactive | inactive | inactive | – | inactive | inactive | – | inactive | inactive | inactive | inactive | inactive | – | – | – | – | –
6 | CCN(CC#N)c1cccc(C)c1 | inactive | inactive | – | inactive | – | – | inactive | inactive | inactive | inactive | inactive | inactive | – | inactive | – | inactive | – | – | – | –
7 | CCOC(=O)c1ccccc1 | inactive | inactive | inactive | inactive | inactive | inactive | inactive | inactive | – | – | inactive | inactive | – | inactive | inactive | – | – | – | – | –
8 | CCN[C@@H]1C[C@H](N)[C@@H](OC2OC(CN)=CCC2N)[C@H](O)[C@H]1O[C@H]1OC[C@](C)(O)[C@H](NC)[C@H]1O (stereo partly specified) | inactive | inactive | inactive | inactive | inactive | inactive | – | – | – | – | inactive | inactive | – | inactive | inactive | – | – | – | – | –
9 | CN(C)CCN(C)CCN(C)C | inactive | inactive | inactive | inactive | inactive | inactive | inactive | inactive | inactive | inactive | inactive | inactive | – | inactive | – | inactive | – | – | – | –
10 | CCOC(=O)OC(C)OC1=C(C(=O)Nc2ccccn2)N(C)S(=O)(=O)c2ccccc21 (stereo unspecified) | inactive | – | inactive | inactive | inactive | inactive | inactive | inactive | – | inactive | inactive | inactive | 0.944 µM (active) | – | inactive | 1.5 µM (active) | – | – | – | –
11 | COC(=O)C1=C(C)NC(C)=C(C(=O)OC(C)C)C1c1cccc2nonc12 (stereo unspecified) | inactive | inactive | – | inactive | inactive | inactive | – | – | – | – | inactive | inactive | – | inactive | inactive | inactive | inactive | inactive | inactive | inactive
12 | CC(CC=O)CC(C)(C)C (stereo unspecified) | – | inactive | inactive | inactive | inactive | inactive | inactive | inactive | inactive | inactive | inactive | inactive | inactive | – | inactive | inactive | – | – | – | –
13 | CC[C@H]1OC(=O)[C@H](C)[C@@H](O[C@H]2C[C@@](C)(OC)[C@@H](O)[C@H](C)O2)[C@H](C)[C@@H](O[C@@H]2O[C@H](C)C[C@H](N(C)C)[C@H]2O)[C@](C)(OC)C[C@@H](C)C(=O)[C@H](C)[C@@H](O)[C@]1(C)O | inactive | – | inactive | inactive | inactive | inactive | inactive | inactive | inactive | inactive | – | inactive | – | inactive | inactive | inactive | – | – | – | –
14 | C=C[Si](OC(C)=O)(OC(C)=O)OC(C)=O | inactive | – | inactive | inactive | inactive | inactive | inactive | inactive | inactive | – | inactive | inactive | – | inactive | inactive | 61.1 µM (active) | inactive | inactive | inactive | inactive
15 | CCN(Cc1ccccc1)c1ccccc1 | – | inactive | inactive | – | – | – | inactive | inactive | inactive | inactive | inactive | inactive | inactive | inactive | inactive | inactive | inactive | inactive | inactive | inactive
16 | CCOC(=O)COC(=O)c1ccccc1C(=O)OCC | – | inactive | inactive | inactive | inactive | inactive | inactive | inactive | inactive | – | inactive | inactive | inactive | inactive | inactive | inactive | – | – | – | –
17 | COc1cc(C)nc(-n2nc(C)cc2OC)n1 | inactive | – | inactive | inactive | inactive | inactive | – | – | – | – | inactive | inactive | – | inactive | inactive | – | – | – | – | –
18 | C[N+](C)(CCOc1ccccc1)Cc1cccs1 | inactive | – | inactive | inactive | inactive | inactive | – | – | – | – | inactive | inactive | inactive | inactive | inactive | – | – | – | inactive | –
19 | C[N+]1(C)CCCC(OC(=O)C(O)(c2ccccc2)c2ccccc2)C1 (stereo unspecified) | – | inactive | inactive | inactive | inactive | inactive | inactive | inactive | – | – | inactive | inactive | inactive | inactive | inactive | inactive | – | – | – | –
20 | C=CC(=O)OCCCl | inactive | – | inactive | inactive | inactive | inactive | – | inactive | inactive | – | inactive | inactive | – | inactive | inactive | – | – | – | – | –
21 | CCCCCCCCCCCCCCC(=O)O | inactive | – | inactive | inactive | inactive | inactive | inactive | – | – | inactive | inactive | inactive | – | inactive | – | – | – | – | – | –
22 | CN1CCC(=C2c3ccccc3CCc3cccnc32)CC1 | inactive | – | inactive | – | 23.7 µM (active) | inactive | inactive | inactive | inactive | inactive | inactive | inactive | inactive | inactive | inactive | inactive | – | – | – | –
23 | CC(C)=CCC/C(C)=C/C#N | inactive | – | inactive | inactive | inactive | inactive | – | inactive | inactive | inactive | inactive | inactive | – | inactive | inactive | – | – | – | – | –
